# Key:
# Test in all cases: DAPPL (digital affinity profiling via proximity ligation, sequencing); 10 mM Tris-HCl pH 7.5, 50 mM NaCl, 1 mM DTT, 4% glycerol, room temperature, 30 min; GST-TFs on glutathione beads, 16-mer random dsDNA library, 0.1% formaldehyde crosslink after washing; high values mean tight binding
# FLI1 = target: T1, FLI1 (Homo sapiens, UniProt Q01543 1-452); conditions: protein: recombinant; tags: N-terminal GST; dsDNA, one strand shown
# T1 sequence: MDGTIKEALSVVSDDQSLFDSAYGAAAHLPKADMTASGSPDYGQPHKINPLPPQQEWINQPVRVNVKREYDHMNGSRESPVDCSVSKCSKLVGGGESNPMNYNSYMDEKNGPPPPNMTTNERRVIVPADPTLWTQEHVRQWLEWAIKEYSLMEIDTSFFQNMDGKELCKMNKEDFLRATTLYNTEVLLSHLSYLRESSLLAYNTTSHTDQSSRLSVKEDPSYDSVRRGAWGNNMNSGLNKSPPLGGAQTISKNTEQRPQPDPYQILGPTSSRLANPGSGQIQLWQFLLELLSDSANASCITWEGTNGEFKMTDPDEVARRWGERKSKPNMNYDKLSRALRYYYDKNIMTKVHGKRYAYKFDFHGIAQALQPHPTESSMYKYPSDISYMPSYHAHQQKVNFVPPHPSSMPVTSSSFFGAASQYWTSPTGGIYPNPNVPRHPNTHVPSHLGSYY
# How it was run: (§1)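 The binding signal reported is, for every hexamer, its read frequency for a factor over its read frequency for the tag-only sample. Reads came from pools of yeast-expressed, GST-fused human transcription factors on glutathione beads, barcoded with DNA and mixed with that sample, which were incubated with 200 nmole of a random double-stranded 16-mer DNA library in Tris/NaCl/DTT/glycerol buffer at room temperature for 30 min. After washing, the pools were crosslinked with 0.1% formaldehyde, proximity-ligated with BsaI/T4 ligase for 1 h at 37 °C, PCR-amplified and sequenced on an Illumina NextSeq500.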
# ELK1 = target: T2, ELK1 (Homo sapiens, UniProt P19419 1-428); conditions: protein: recombinant; tags: N-terminal GST; dsDNA, one strand shown
# T2 sequence: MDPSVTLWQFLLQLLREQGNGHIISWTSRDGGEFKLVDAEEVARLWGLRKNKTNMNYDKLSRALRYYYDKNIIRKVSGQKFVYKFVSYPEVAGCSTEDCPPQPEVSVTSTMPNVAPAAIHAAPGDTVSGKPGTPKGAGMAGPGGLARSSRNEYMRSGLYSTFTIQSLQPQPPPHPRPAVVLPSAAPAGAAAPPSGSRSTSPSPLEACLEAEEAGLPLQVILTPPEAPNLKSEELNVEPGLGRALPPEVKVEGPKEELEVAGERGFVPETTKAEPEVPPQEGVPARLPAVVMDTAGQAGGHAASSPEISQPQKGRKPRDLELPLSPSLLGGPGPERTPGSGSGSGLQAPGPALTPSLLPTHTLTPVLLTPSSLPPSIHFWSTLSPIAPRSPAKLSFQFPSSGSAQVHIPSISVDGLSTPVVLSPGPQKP
# How it was run: as §1
# GABPA = target: T3, GABPA (Homo sapiens, UniProt Q06546 1-454); conditions: protein: recombinant; tags: N-terminal GST; dsDNA, one strand shown
# T3 sequence: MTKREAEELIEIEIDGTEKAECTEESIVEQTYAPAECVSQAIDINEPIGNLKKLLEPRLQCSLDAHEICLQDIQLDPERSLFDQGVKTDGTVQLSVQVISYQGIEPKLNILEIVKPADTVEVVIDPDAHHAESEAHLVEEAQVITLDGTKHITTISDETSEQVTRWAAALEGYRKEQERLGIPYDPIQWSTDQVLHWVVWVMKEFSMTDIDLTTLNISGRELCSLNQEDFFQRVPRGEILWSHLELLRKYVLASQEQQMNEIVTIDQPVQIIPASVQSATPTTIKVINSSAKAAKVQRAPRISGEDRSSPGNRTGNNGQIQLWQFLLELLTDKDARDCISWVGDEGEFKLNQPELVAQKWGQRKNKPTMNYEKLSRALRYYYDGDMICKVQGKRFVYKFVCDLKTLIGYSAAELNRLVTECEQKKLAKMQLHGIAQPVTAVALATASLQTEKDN
# How it was run: as §1
# ERG = target: T4, ERG (Homo sapiens, UniProt P11308 1-479); conditions: protein: recombinant; tags: N-terminal GST; dsDNA, one strand shown
# T4 sequence: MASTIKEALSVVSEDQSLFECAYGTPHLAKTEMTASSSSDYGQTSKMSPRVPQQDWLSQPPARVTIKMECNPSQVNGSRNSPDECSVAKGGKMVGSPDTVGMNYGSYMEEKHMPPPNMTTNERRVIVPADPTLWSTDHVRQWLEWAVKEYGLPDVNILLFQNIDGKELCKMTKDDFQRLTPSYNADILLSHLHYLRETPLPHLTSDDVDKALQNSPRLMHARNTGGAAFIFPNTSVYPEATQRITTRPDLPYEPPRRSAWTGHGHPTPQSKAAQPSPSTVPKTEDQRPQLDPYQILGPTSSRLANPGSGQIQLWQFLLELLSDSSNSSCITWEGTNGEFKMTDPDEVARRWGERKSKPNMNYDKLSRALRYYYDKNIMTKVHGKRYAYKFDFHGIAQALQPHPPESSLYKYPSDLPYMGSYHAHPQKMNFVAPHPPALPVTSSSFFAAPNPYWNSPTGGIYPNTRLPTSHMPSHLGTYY
# How it was run: as §1
# ELF1 = ELF1 (Homo sapiens, UniProt P32519 1-619); conditions: protein: recombinant; tags: N-terminal GST; dsDNA, one strand shown
# ELF1, sequence (P32519 whole entry): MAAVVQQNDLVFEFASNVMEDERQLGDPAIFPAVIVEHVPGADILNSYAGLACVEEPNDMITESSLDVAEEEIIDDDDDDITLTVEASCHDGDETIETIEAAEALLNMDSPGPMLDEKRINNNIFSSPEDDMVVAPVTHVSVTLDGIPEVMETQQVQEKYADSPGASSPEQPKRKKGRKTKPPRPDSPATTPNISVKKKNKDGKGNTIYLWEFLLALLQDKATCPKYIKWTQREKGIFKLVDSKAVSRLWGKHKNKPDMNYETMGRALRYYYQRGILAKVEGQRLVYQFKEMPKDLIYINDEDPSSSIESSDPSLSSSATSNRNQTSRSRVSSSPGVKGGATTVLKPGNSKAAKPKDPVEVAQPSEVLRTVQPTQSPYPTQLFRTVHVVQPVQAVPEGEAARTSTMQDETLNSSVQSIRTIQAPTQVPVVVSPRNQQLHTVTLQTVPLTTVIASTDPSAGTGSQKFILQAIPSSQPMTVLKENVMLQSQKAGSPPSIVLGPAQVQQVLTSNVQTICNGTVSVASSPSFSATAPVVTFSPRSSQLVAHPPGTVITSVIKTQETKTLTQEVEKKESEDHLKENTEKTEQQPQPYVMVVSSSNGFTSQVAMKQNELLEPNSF
# How it was run: as §1
# EHF = target: T5, EHF (Homo sapiens, UniProt Q9NZC4 1-300); conditions: protein: recombinant; tags: N-terminal GST; dsDNA, one strand shown
# T5 sequence: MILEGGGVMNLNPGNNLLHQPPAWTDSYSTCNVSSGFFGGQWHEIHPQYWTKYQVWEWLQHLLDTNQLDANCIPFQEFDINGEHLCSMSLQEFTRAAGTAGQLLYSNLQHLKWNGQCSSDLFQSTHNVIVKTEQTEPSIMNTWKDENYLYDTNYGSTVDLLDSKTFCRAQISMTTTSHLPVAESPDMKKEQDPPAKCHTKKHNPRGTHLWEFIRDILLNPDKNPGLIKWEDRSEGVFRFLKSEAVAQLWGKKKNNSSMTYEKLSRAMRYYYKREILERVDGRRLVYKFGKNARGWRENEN
# How it was run: as §1
# SPI1 = SPI1 (Homo sapiens, UniProt P17947 1-270); conditions: protein: recombinant; tags: N-terminal GST; dsDNA, one strand shown
# How it was run: as §1
# SPIB = SPIB (Homo sapiens, UniProt Q01892 1-262); conditions: protein: recombinant; tags: N-terminal GST; dsDNA, one strand shown
# SPIB, sequence (Q01892 whole entry): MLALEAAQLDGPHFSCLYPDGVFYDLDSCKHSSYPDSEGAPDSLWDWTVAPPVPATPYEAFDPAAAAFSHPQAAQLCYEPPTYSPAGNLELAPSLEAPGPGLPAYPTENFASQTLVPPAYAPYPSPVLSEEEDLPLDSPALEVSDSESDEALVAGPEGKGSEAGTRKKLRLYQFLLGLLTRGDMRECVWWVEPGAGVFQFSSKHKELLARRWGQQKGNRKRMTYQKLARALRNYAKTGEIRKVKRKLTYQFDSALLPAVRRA
# How it was run: as §1
# ELK3 = target: T6, ELK3 (Homo sapiens, UniProt P41970 1-407); conditions: protein: recombinant; tags: N-terminal GST; dsDNA, one strand shown
# T6 sequence: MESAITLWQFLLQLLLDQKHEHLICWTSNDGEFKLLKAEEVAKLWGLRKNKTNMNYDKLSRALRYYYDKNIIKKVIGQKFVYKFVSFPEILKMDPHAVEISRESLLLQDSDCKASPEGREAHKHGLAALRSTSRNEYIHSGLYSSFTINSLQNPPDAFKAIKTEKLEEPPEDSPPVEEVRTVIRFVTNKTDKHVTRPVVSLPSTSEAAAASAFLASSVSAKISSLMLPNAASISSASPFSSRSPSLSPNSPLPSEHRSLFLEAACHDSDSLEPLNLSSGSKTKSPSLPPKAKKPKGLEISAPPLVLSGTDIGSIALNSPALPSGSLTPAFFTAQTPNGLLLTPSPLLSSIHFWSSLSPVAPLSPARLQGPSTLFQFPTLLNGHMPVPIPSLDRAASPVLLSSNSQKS
# How it was run: as §1
# FEV = target: T7, FEV (Homo sapiens, UniProt Q99581 1-238); conditions: protein: recombinant; tags: N-terminal GST; dsDNA, one strand shown
# T7 sequence: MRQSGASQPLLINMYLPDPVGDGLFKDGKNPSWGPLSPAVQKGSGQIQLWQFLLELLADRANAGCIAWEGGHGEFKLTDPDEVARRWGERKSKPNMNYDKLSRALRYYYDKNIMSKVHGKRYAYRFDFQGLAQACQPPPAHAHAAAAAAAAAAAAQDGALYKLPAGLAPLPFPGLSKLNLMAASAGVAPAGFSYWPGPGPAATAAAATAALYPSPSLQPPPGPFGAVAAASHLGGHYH
# How it was run: as §1
# ETV5 = ETV5 (Homo sapiens, UniProt P41161 1-510); conditions: protein: recombinant; tags: N-terminal GST; dsDNA, one strand shown
# ETV5, sequence (P41161 whole entry): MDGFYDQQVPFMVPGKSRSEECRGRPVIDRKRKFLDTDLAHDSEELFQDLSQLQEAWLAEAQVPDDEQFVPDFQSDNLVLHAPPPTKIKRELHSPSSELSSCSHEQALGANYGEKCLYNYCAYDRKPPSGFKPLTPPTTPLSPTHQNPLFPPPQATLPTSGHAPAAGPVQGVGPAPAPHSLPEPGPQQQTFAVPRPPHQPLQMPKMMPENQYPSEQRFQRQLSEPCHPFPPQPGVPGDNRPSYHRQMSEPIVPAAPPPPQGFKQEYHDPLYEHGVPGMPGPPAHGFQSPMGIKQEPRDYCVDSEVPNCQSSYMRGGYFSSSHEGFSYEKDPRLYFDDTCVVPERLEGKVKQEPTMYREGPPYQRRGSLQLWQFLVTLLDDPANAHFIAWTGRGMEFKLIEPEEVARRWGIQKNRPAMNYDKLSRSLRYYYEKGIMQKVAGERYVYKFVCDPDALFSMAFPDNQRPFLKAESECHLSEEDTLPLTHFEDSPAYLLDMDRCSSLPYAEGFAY
# How it was run: as §1
# HSF1 = HSF1 (Homo sapiens, UniProt Q00613 1-529); conditions: protein: recombinant; tags: N-terminal GST; chain copies: 3; dsDNA, one strand shown
# HSF1, sequence (Q00613 whole entry): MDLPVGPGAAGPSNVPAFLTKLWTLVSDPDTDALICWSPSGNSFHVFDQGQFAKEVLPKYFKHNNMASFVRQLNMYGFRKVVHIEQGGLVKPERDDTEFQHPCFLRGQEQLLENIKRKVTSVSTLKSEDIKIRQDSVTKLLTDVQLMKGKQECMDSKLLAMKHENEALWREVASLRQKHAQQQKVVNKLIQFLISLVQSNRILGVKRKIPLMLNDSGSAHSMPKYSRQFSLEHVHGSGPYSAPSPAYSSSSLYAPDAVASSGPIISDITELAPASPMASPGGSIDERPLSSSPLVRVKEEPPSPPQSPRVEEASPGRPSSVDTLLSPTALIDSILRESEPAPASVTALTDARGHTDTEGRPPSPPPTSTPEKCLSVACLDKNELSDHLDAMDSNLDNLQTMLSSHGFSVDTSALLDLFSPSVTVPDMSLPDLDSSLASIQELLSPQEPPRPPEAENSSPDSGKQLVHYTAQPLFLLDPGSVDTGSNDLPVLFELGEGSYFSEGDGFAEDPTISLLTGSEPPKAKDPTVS
# How it was run: as §1
# SPIC = target: T8, SPIC (Homo sapiens, UniProt Q8N5J4 1-248); conditions: protein: recombinant; tags: N-terminal GST; dsDNA, one strand shown
# T8 sequence: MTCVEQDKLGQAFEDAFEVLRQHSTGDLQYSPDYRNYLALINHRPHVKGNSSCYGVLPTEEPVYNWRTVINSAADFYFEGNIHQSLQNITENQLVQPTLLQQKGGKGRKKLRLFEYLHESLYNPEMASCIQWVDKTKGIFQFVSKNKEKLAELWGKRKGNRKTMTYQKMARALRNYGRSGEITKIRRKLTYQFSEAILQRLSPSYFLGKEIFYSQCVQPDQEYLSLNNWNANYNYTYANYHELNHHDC
# How it was run: as §1
# ELF4 = ELF4 (Homo sapiens, UniProt Q99607 1-663); conditions: protein: recombinant; tags: N-terminal GST; dsDNA, one strand shown
# ELF4, sequence (Q99607 whole entry): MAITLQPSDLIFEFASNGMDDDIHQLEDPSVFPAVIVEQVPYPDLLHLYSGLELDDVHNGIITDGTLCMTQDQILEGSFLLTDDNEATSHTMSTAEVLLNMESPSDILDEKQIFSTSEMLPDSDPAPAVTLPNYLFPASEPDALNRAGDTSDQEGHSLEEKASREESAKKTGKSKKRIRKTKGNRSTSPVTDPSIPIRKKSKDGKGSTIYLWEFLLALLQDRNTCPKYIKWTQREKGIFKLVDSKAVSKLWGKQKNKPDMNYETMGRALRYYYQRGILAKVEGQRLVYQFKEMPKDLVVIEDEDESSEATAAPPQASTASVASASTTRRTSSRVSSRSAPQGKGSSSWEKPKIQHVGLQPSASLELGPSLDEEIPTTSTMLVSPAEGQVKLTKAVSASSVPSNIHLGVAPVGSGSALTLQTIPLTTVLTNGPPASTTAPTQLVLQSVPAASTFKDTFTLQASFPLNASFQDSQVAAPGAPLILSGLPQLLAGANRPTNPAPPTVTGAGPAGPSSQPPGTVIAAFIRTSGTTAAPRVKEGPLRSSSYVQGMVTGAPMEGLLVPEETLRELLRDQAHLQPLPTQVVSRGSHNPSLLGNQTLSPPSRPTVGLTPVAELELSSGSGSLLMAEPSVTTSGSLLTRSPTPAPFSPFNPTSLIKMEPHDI
# How it was run: as §1
# ELK4 = target: T9, ELK4 (Homo sapiens, UniProt P28324-2 1-405); conditions: protein: recombinant; tags: N-terminal GST; dsDNA, one strand shown
# T9 sequence: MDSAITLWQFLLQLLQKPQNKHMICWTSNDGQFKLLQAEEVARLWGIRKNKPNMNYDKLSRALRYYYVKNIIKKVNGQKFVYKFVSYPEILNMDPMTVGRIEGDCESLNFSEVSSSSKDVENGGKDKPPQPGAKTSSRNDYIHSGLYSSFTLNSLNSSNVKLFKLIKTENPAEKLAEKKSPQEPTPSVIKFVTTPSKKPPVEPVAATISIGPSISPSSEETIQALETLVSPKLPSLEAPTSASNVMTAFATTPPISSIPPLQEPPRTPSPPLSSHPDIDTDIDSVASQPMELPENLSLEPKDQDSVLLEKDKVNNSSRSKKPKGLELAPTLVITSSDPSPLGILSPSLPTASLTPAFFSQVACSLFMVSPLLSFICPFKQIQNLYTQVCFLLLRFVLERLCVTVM
# How it was run: as §1
# ETV2 = target: T10, ETV2 (Homo sapiens, UniProt O00321 1-342); conditions: protein: recombinant; tags: N-terminal GST; dsDNA, one strand shown
# T10 sequence: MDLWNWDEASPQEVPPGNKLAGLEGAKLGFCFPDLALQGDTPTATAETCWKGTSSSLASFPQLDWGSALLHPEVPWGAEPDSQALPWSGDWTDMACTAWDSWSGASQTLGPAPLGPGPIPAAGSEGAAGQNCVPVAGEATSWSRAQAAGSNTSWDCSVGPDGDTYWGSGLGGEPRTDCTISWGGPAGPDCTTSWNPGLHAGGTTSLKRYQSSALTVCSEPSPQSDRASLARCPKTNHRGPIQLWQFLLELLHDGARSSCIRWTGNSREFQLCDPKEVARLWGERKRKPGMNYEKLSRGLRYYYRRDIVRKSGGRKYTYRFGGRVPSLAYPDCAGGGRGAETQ
# How it was run: as §1
# ELF3 = target: T11, ELF3 (Homo sapiens, UniProt P78545 1-371); conditions: protein: recombinant; tags: N-terminal GST; dsDNA, one strand shown
# T11 sequence: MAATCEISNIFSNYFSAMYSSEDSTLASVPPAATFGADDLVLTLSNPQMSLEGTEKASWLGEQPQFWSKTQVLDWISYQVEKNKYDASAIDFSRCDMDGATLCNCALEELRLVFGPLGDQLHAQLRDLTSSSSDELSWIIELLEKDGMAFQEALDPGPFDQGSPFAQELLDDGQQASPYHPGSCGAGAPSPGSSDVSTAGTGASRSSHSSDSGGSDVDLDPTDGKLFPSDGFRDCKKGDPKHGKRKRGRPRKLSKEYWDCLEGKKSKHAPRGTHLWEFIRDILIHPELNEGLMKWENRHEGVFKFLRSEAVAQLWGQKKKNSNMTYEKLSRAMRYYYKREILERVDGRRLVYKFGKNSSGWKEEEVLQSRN
# How it was run: as §1
# CRX = CRX (Homo sapiens, UniProt O43186 1-299); conditions: protein: recombinant; tags: N-terminal GST; dsDNA, one strand shown
# CRX, sequence (O43186 whole entry): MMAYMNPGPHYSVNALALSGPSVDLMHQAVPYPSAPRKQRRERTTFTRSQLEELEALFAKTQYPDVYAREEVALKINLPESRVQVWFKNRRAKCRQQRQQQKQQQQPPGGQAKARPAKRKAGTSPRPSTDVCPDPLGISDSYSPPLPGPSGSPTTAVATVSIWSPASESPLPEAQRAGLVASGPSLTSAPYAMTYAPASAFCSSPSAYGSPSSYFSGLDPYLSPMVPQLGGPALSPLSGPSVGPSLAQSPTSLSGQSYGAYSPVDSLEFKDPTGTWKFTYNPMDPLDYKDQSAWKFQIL
# How it was run: as §1
# ETV1 = ETV1 (Homo sapiens, UniProt P50549 1-477); conditions: protein: recombinant; tags: N-terminal GST; dsDNA, one strand shown
# ETV1, sequence (P50549 whole entry): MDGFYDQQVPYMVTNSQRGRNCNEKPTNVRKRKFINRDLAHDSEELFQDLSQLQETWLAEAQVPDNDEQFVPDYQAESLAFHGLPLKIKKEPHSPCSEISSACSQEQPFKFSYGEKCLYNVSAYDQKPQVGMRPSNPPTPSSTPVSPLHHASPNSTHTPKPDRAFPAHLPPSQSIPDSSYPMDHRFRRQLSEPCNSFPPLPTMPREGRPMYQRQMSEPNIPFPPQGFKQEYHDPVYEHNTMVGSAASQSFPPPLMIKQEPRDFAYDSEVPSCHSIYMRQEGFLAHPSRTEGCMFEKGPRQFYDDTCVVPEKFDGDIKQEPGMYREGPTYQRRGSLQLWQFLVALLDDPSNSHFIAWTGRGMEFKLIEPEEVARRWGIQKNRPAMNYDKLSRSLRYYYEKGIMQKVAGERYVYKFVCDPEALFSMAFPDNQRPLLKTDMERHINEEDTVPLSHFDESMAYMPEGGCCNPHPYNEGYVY
# How it was run: as §1
sequence,measurement,setting,value
CTCGTC,binding signal,FLI1,"1.49 fold enrichment (6-mer frequency, TF over GST control)"
same,binding signal,ELK1,"1.27 fold enrichment (6-mer frequency, TF over GST control)"
same,binding signal,GABPA,"1.51 fold enrichment (6-mer frequency, TF over GST control)"
same,binding signal,ERG,"1.37 fold enrichment (6-mer frequency, TF over GST control)"
same,binding signal,ELF1,"1.36 fold enrichment (6-mer frequency, TF over GST control)"
same,binding signal,EHF,"1.36 fold enrichment (6-mer frequency, TF over GST control)"
same,binding signal,SPI1,"1.34 fold enrichment (6-mer frequency, TF over GST control)"
same,binding signal,SPIB,"1.39 fold enrichment (6-mer frequency, TF over GST control)"
same,binding signal,ELK3,"1.46 fold enrichment (6-mer frequency, TF over GST control)"
same,binding signal,FEV,"1.31 fold enrichment (6-mer frequency, TF over GST control)"
same,binding signal,ETV5,"1.31 fold enrichment (6-mer frequency, TF over GST control)"
same,binding signal,HSF1,"1.22 fold enrichment (6-mer frequency, TF over GST control)"
same,binding signal,SPIC,"1.37 fold enrichment (6-mer frequency, TF over GST control)"
same,binding signal,ELF4,"1.42 fold enrichment (6-mer frequency, TF over GST control)"
same,binding signal,ELK4,"1.57 fold enrichment (6-mer frequency, TF over GST control)"
same,binding signal,ETV2,"1.25 fold enrichment (6-mer frequency, TF over GST control)"
same,binding signal,ELF3,"1.47 fold enrichment (6-mer frequency, TF over GST control)"
same,binding signal,CRX,"1.02 fold enrichment (6-mer frequency, TF over GST control)"
same,binding signal,ETV1,"1.45 fold enrichment (6-mer frequency, TF over GST control)"

# Source: PMC7862700, “An all-to-all approach to the identification of sequence-specific readers for epigenetic DNA modifications on cytosine”
